Screening results as filed in PubChem.
Shown are actives, neighbours in structure and some others; about 7.5% of the full set was active somewhere.
Rab9 promoter act – activates the Rab9 promoter; actives 2.8% (n = 320,000); Huh7 Rab9 promoter-luciferase reporter, luminescence, 24 h; Potency, µM (top dose mostly 9.22 µM), most hits filed as activators; AID 485297; also: nearly all actives have a fitted effect of over 60% in size
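Huh7 cells stably carrying Rab9 promoter–luciferase reporter, plated 1500 cells/well, compound added after 2 h and incubated 24 h at 37 °C; luciferase luminescence then read after 10 min with detection reagent.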
NPC1 promoter act – activators of NPC1 promoter; Huh7 NPC1 promoter luciferase reporter, 24 h; Potency, µM (doses to about 9.22 µM), most hits filed as activators; actives 2.4% (n = 320,000); also: nearly all actives have a fitted effect of over 60% in size
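Huh7 reporter cells (NPC1 promoter driving luciferase) are dosed with compound for 24 h at 37 °C, 5% CO2; luciferase detection reagent is then added and luminescence measured after 10 min at ambient temperature.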
FLuc modulator – firefly luciferase modulation, counter-screen for miR-21 project; Potency, µM (doses to about 57.5 µM), actives largely listed as inhibitors; purified FLuc, Km substrates, luminescence inhibition; actives 6.9% (n = 360,000); also: nearly all actives have a fitted effect of over 55% in size
Target sequence (P08659 whole entry, looked up): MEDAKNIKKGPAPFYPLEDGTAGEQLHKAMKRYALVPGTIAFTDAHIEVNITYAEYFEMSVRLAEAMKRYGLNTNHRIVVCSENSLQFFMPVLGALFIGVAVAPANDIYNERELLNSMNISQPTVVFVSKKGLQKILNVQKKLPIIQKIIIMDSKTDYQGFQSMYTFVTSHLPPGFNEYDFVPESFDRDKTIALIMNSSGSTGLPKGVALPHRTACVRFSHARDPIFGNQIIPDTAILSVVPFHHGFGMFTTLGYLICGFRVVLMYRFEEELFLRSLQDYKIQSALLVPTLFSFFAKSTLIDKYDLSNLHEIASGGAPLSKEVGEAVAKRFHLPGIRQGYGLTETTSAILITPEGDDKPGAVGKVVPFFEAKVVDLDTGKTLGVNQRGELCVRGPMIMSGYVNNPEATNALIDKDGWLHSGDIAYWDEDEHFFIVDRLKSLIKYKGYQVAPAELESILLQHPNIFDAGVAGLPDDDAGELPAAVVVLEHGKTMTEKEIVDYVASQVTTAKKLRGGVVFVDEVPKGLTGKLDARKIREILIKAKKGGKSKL
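Biochemical qHTS of compounds, final roughly 60 µM downward over six points, against 10 nM purified firefly luciferase using Km concentrations of substrates (10 uM D-luciferin, 10 uM ATP) in Tris acetate pH 7.5 buffer; luminescence output.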
SMN2 splice enh – SMN2 splice variant enhancement; Potency, µM (series often up to 46.1 µM), most hits filed as activators; actives 2.8% (n = 210,000); HEK293 SMN2-luciferase splicing reporter, luminescence, 30-36 h; also: nearly all actives have a fitted effect of over 55% in size
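HEK293 cells carry an SMN2 minigene-luciferase reporter in which exon 7 inclusion puts luciferase in frame. Cells were seeded at 2000 cells/well, attached for 10-12 hours, then exposed to compounds for 30-36 hours at 37C before ONE-Glo luminescence.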
ELG1 genotoxic – genotoxicity induction in ELG1-luciferase HEK293T cells | actives 1.3% (n = 330,000) | HEK293T ELG1-luciferase reporter, luminescence, 16 h | Potency, µM (top dose mostly 46 µM), actives largely listed as activators; also: nearly all actives have a fitted effect of over 60% in size
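Luminescence read-out: rising ELG1-luciferase signal, reflecting elevated ELG1 protein under genetic stress, flags genotoxic compounds. Cells were treated for 16 hr at 37 °C before ONE-Glo detection.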
Luc counter – Kinase-Glo luciferase inhibition (counter-screen) | Q27757 | Kinase-Glo luciferase, ATP luminescence, 8 min | Potency, µM (top dose mostly 38.3 µM), usual class: inhibitors | actives 0.28% (n = 200,000) | AID 1379; also: nearly all actives have a fitted effect of over 60% in size
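Kinase-Glo luciferase light output from ATP and luciferin was measured with 10 uM ATP, within the enzyme's linear range. Buffer: 50 mM imidazole pH 7.2, 50 mM KCl, 7 mM MgCl2, 0.01% Tween 20, 0.05% BSA; luminescence read after 8 min at ambient temperature.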
Hits are given with their value; – = inactive; ? = inconclusive; · = no result shown; [ ] = remark or other dose. Calls follow the shape of the dose curve; as a rule, active = well fitted curve in the direction sought with a large enough effect; inconclusive = small, poorly fitted or top-dose-only effect, or another doubt; inactive = no such curve, though single readings can be large; an effect the other way counts as inactive or inconclusive.

SMILES | Rab9 promoter act | NPC1 promoter act | FLuc modulator | SMN2 splice enh | ELG1 genotoxic | Luc counter
CCC(=O)c1ccc(OCc2ccccc2)c(OC)c1 | ? | ? | ? | 14.1µM | ? | –
Nn1c(SCC(=O)Nc2ccc(Oc3ccccc3)cc2)nnc1C1CC1 | – | – | ? | – | – | –
CN(C)S(=O)(=O)c1ccc(C(=O)NCCS(=O)(=O)N2CCN(c3ccc(F)cc3)CC2)cc1 | – | – | – | · | – | ·
CCn1cc(C(=O)Nc2ccccc2C(=O)OC)c(=O)c2ccc(C)nc21 | 1.1µM | 0.56µM | 3.4µM | 11µM | ? | –
O=C(Nc1cccnc1)c1cc(-c2ccccc2O)on1 | – | – | 1.3µM | · | – | ·
COc1ccc(S(=O)(=O)c2c(O)c3ccc(C(=O)Nc4ccccc4F)cc3[nH]c2=O)cc1 | – | – | – | · | –[9.26 µM] | ·
CC(=O)N1CCc2cc(S(=O)(=O)NC(CC(C)C)C(=O)NCc3ccccc3Cl)ccc21 (centres undefined) | · | · | – | – | · | ·
CCN1C(=O)c2ccccc2S(=O)c2ccc(C(=O)N3CCN(c4cccc(Cl)c4)CC3)cc21 (centres undefined) | · | · | – | – | · | ·
COc1cc(OC)cc(C(=O)O/N=C(\N)c2ccncc2)c1 | – | – | ? | – | – | –
NNC(=O)COc1ccc(-c2nccc(-c3ccc(F)cc3)n2)cc1 | – | – | ? | · | – | ·
Cc1cc(C(=O)Nc2ccc([N+](=O)[O-])cn2)cs1 | 3.5µM | 2.5µM | 11µM | · | 9.2µM | ·
COc1ccc(S(=O)(=O)Nc2ccc(N3CCOCC3)cc2)cc1 | – | – | – | · | – | ·
O=C(O)C1CC=CCC1C(=O)Nc1ccc2c(c1)CCC2 (centres undefined) | – | – | – | · | – | ·
C=CCN=C(NC#N)SCC(=O)c1cccc(OC)c1 | ? | 3.5µM | ? | ? | – | –
COc1cc(CN(C(=O)c2cc3ccccc3oc2=O)C2CCS(=O)(=O)C2)cc(OC)c1OC (centres undefined) | – | – | – | – | – | ·
Cc1ccc(N/N=C/c2c(O)cc(C)oc2=O)cc1 | – | – | 13.5µM | – | – | –
CCOc1cc(/C=C2\SC(=S)N(C(C(=O)O)c3ccccc3)C2=O)ccc1O (centres undefined) | – | – | ? | · | – | ·
CCCOc1ccc(/C=N/NC(=S)Nc2ccccc2[N+](=O)[O-])c(O)c1 | – | – | 3.4µM | – | ? | –
O=[N+]([O-])c1cccc(N/N=C/c2ccc(N3CCOCC3)cc2)c1 | 3.16µM | 2.82µM | 10.7µM | · | ? | ·
N#CC1=C(N)Oc2c(ccc3ccccc23)C1c1ccsc1 (centres undefined) | – | – | ? | – | 14.6µM | –
CCOc1ccc(CCNC(=O)c2cccc(-n3c(C)nc4cccnc43)c2)cc1 | · | · | – | · | · | ·
COc1ccccc1NC(=O)CC1C(=O)Nc2ccccc2N1C(=O)c1ccccc1 (centres undefined) | – | – | – | – | – | –
CCCCN1C(C(=O)Nc2ncccn2)=C(O)c2ccccc2S1(=O)=O | – | – | – | · | – | ·
CC(C)(C)N1C(=O)c2ccc(C(=O)Nc3nccs3)cc2C1=O | 2.8µM | 3.5µM | 3.4µM | – | ? | –
CCN1CCN(Cc2nc3cc(NC(=O)COc4ccc([N+](=O)[O-])cc4)ccc3n2C)CC1 | – | – | – | · | – | ·
SMILES | Rab9 promoter act | NPC1 promoter act | FLuc modulator | SMN2 splice enh | ELG1 genotoxic | Luc counter
COC(=O)c1ccc(NC(=O)CCOc2ccccc2)cc1 | – | – | – | – | – | –
Clc1ccc(CCNc2ncnc3nc[nH]c23)cc1 | – | – | – | – | – | –
CC(C)c1c(C(=O)N/N=C/c2ccsc2)nnn1-c1nonc1N | – | – | 21µM | · | – | ·
CCOC(=O)c1cn(CC)c2c(ccc3ccccc32)c1=O | – | – | 24µM | · | – | ·
COc1ccc(-c2noc(CCC(=O)O)n2)cc1 | – | – | – | – | – | –
Cn1c(COc2ccccc2Br)nc2ccccc21 | ? | 2.5µM | 6.7µM | · | 10µM | ·
COc1ccc2cc3cc(C(=O)NCc4ccc(C)cc4)oc3nc2c1 | · | · | – | – | · | ·
Cc1nc(-c2ccc(Cl)cc2)sc1C1(C)CC(c2cccc(F)c2)=NO1 (centres undefined) | – | – | 24µM | · | – | ·
Cc1nc(NS(=O)(=O)c2ccccc2)sc1C(=O)N/N=C/c1ccccc1 | – | – | 9.53µM | · | – | ·
